Data as given in PubChem BioAssay (NCI).
Compounds without any hit were thinned out: in the full panel of roughly 83,000, 20% have a hit.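 A percent growth of 40 corresponds to 60% growth inhibition; 0 means no net growth; -100 means all cells died. Active threshold: below 10.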 Values without a mark were called inactive. Calls of active or inactive are those of the source.

Legend:
Assay in all cases: NCI-60 one-dose screen, 48 h (100 = growth as untreated, 0 = no growth, -100 = all killed)
Conditions in all cases: 10 µM unless noted
[1] = tested on: SK-MEL-2 melanoma
[2] = tested on: EKVX NSCLC
[3] = tested on: SN12C renal
[4] = tested on: UO-31 renal
[5] = tested on: TK-10 renal
[6] = tested on: ACHN renal
[7] = tested on: CCRF-CEM leukemia
[8] = tested on: MOLT-4 leukemia
[9] = tested on: CAKI-1 renal
[10] = tested on: A498 renal

SMILES	growth [1]	growth [2]	growth [3]	growth [4]	growth [5]	growth [6]	growth [7]	growth [8]	growth [9]	growth [10]
Cc1ccnc(Nc2nc3ccccc3[nH]2)n1	105%	104%	104%	104%	113%	106%	93.3%	92.4%	–	–
Cc1cc(Cl)cc(Cc2cc(Cl)cc(C)c2O)c1O	-18.1% (active)	53.9%	2.59% (active)	7.78% (active)	34.6%	7.14% (active)	5.51% (active)	-15.1% (active)	–	–
Cc1ccc[n+](CCC(N)=O)c1	97.7%	90.2%	92%	85.9%	94.9%	105%	90.8%	90.9%	91.6%	–
CSCCC(NC(=O)C(Cl)Cl)C(=O)O (centres undefined)	102%	90.2%	97.5%	96.3%	94.1%	101%	97.7%	90.5%	–	108%
Nc1nnc2cc(F)ccc2n1	112%	96.9%	89.1%	85%	126%	99.4%	107%	102%	–	105%
Nc1ccc(F)cc1F	101%	105%	100%	98.4%	106%	102%	–	107%	–	107%
Cc1[nH]c(=S)[nH]c(=O)c1C	107%	109%	106%	96.4%	107%	96.6%	96.9%	89.3%	–	110%
Clc1ccc(/C=C/c2ccccn2)cc1	103%	76.3%	108%	78.1%	99.3%	103%	-56% (active)	86.9%	–	77.3%
O=C1C=Cc2ccccc2/C1=C/c1[nH]c(=O)[nH]c1O	22.9%	69.6%	60.6%	52.5%	65.2%	–	24.3%	43%	68.7%	32.7%
CN=S(=O)(OCCCCCOS(=O)(=NC)c1ccc(C)cc1)c1ccc(C)cc1 (centres undefined)	94%	95.4%	95.1%	–	118%	77.2%	–	78.6%	74.6%	87.6%
COc1cc(N)c2ncccc2c1Cl	96.7%	84.3%	91.5%	78.4%	93.6%	–	–	93.3%	95.8%	97.1%
S=C=Nc1ccc2ccccc2c1	106%	103%	111%	–	109%	100%	106%	98.1%	87.7%	–
CC(=O)OCC1CCC(COC(C)=O)CC1 (centres undefined)	89.8%	94.3%	110%	91.9%	89.1%	–	–	93.1%	–	109%
O=C(Nc1cccc(Cl)c1)c1ccc(Cl)cc1Cl	95.6%	84.3%	92.9%	–	90.1%	99.7%	89.6%	87.9%	92.2%	87.8%
Cc1cccc(C)c1NC(=S)/N=C\c1c(O)[nH]c(=O)[nH]c1=O	103%	77.3%	98.5%	–	106%	102%	–	–	96.5%	103%
O=C(O)C1CCCN1C(=O)OCc1ccccc1 (centres undefined)	94.7%	117%	103%	–	106%	109%	112%	96.2%	–	108%
O=C1CSc2ccccc2N1	103%	97%	100%	–	105%	110%	96.6%	114%	–	97.2%
N#Cc1ccc(OC(=O)Nc2cc(Cl)cc(Cl)c2)cc1	-42.5% [100 µM] (active)	-2.41% [100 µM] (active)	-14% [100 µM] (active)	–	-4.01% [100 µM] (active)	0.368% [100 µM] (active)	2.17% [100 µM] (active)	-14.4% [100 µM] (active)	-27.5% [100 µM] (active)	-19.7% [100 µM] (active)
CCOC(=O)/C(C#N)=C\c1c[nH]c2ccccc12	105%	75.7%	90.5%	–	221%	85.1%	108%	81.6%	30.8%	153%
NNc1ncnc2c1ncn2C1OC(CO)C(O)C1O (centres undefined)	73.5%	60.5%	27.7%	–	52.8%	15.2%	72%	109%	36.1%	43%
NC(=O)c1cc2c3ccccc3ccn2c1-c1ccccc1	-7.59% (active)	14.5%	28.5%	32.2%	47.7%	–	–	7.02% (active)	-9.87% (active)	34.4%
Nc1ncnc(Nc2ccc(C(F)(F)F)cc2)n1	103%	99.7%	99.8%	–	109%	98.2%	116%	96.6%	93.2%	–
CN1C(=O)NC(c2ccc(Cl)cc2)(c2ccc(Cl)cc2)C1=O	80.6%	91.5%	103%	–	129%	108%	-30.3% (active)	89.1%	92.9%	110%
COc1ccc(C2CCCCC2=O)cc1 (centres undefined)	119%	102%	109%	96.7%	–	98.7%	106%	97.9%	105%	99.7%
COc1ccc(NNS(=O)(=O)O)cc1	103%	104%	89.9%	–	103%	97.4%	99.2%	105%	98.5%	69.5%
CC12CCC3c4ccc(O)cc4CCC3C1CCC2=O (centres undefined)	98.7%	83.8%	96.2%	81.7%	91.1%	–	93.7%	81.1%	102%	–
